# According to PubChem BioAssay (NCATS):
# Values joined by “and” are separate entries in the source; they are usually repeats but may differ in a detail not shown here. Equal values may be shown once. Inconclusive results are not listed. Active and inactive are the calls of the source. Unless noted, calls come from the whole dose curve; as a rule, active = well fitted curve in the direction sought with a large enough effect; inconclusive = small, poorly fitted or top-dose-only effect, or another doubt; inactive = no such curve, though single readings can be large; an effect the other way counts as inactive or inconclusive.
# Biological target: Glutaminase kidney isoform, mitochondrial (Homo sapiens) (UniProt O94925)
# Sequence (O94925 whole entry, looked up, canonical isoform): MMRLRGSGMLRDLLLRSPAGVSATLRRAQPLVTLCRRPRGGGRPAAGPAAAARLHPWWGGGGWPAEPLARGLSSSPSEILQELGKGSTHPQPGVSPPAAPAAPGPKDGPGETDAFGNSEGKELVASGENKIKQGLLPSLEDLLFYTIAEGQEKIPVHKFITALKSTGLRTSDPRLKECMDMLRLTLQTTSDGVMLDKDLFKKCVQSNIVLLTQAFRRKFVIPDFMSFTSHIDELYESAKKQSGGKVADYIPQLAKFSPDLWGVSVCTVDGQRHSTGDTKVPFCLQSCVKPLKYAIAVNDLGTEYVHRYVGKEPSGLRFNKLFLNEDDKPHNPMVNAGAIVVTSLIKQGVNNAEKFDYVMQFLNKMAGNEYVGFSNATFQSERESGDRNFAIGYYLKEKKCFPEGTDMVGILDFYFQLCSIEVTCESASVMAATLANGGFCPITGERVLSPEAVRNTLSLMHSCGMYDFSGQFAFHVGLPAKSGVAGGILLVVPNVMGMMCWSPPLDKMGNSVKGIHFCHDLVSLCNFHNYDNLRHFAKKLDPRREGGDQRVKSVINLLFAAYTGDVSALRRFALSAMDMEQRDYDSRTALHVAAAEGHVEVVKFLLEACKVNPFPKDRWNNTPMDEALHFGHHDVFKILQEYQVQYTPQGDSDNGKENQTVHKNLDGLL
# Assay: qHTS for Inhibitors of Glutaminase (GLS): LOPAC Validation (AID 624146);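 note: glutamate product detected by oxidase and peroxidase coupled Amplex red fluorescence gain; % is set by controls: 0 for no effect and ±100 for the full control effect; nearly all actives have a fitted effect of over 60% in size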
# Conditions: glutaminase enzyme activity inhibition; series mostly up to 46.1 µM; activity change, negative = inhibition: at the top concentration
# In short: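 Read-out is an Amplex red fluorescence increase coupled through glutamate oxidase and HRP, measured before and after 30 min room-temperature incubation. hKGA is in 45 mM KH2PO4 (pH 8.2) with 0.02% Tween-20; glutamine added as 1mM solution.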
row,SMILES,"activity change, negative = inhibition"
1,COc1ccc(C(=O)N2CCCC2=O)cc1,-28.1% (inactive)
2,NC(=O)CN1CCCC1=O,230% (inactive)
3,COC(=O)C1=CCCN(C)C1,3.11% (inactive)

# Biological target: Glucagon-like peptide 1 receptor (Homo sapiens) (UniProt P43220)
# Sequence (P43220 whole entry, looked up): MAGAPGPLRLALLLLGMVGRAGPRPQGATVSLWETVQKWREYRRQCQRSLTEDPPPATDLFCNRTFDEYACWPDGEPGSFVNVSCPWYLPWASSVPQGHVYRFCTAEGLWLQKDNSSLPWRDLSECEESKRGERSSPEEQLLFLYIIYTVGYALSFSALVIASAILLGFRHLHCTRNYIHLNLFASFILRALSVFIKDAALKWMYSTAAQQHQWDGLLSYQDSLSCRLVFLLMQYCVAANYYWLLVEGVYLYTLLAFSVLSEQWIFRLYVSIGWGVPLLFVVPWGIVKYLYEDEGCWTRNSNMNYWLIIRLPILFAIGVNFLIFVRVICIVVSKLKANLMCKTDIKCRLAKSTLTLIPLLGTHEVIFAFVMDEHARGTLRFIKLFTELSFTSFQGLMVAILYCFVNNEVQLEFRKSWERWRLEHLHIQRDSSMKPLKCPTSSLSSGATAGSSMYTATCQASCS
# Assay: qHTS of GLP-1 Receptor Agonists: LOPAC Validation (AID 624148);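 note: luminescence from a luciferase reporter switched on by cAMP; 0% is about no effect; higher luminescence signal means agonism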
# Conditions: GLP-1R agonist cell assay; series mostly up to 46.1 µM; activation: at the top concentration
# Excerpt: The overall goal of this project was to develop a novel assay for discovering small molecule ligands for class B1 G protein-coupled receptors (GPCRs). Very few agonists (or inverse agonists) with generally weak activity for this entire group of physiologically important receptors are known to date. To establish proof-of-principle that this critical bottleneck can be overcome with a suitable screening approach, our studies focused on the class B1 receptor for glucagon-like peptide-1 (GLP-1R), a potential therapeutic target for diabetes and neurodegenerative disease.
# The assay was developed in a "mix and measure" format using a cell-based functional readout. Toward this goal, stably transfected HEK293 cell clones were established that co-express (i) a cAMP-responsive luciferase reporter gene, and (ii) GLP-1Rs that upon ligand interaction either stimulate (agonists) or inhibit (inverse agonists) luciferase activity. In different cell lines to be used for screening, expressed GLP-1Rs are specifically optimized for high sensitivity detection of either weak agonists (hypersensitive receptor) or inverse agonists (constitutively active receptor mutant). In addition, control cell lines were developed that express either the cAMP-responsive reporter gene without recombinant GLP-1Rs (enabling initial exclusion of GLP-1R independent effects of candidate probes), or the reporter gene together with wild type GLP-1Rs (for confirmation of probe activity at this receptor), or the reporter gene in combination with the constitutively active orphan receptor GPR119 (enabling initial exclusion of GLP-1R independent inhibitory effects of candidate inverse agonists).
# To that end, this assay was optimized for 1536-well format and screened against the MLSMR.
# NIH Molecular Libraries Probe Production Network [MLPCN]
# (§1) NIH Chemical Genomics Center [NCGC]
# PI Name: Martin Beinborn, Tufts Medical Center
# In a white solid 1536-well plate, 6 uL of cells are dispensed in DMEM without phenol red, 10% Nu serum, and 1% pen-strep medium. The plates are then incubated for 12 hours at 37 deg C at 5% CO2 before 23 nL of compounds are added. After a 4-6 hr incubation at37 deg C and 5% CO2, 3 uL of detection reagent are added and after a 12 min incubation at RT, a luminescent read is obtained on the ViewLux.
row,SMILES,activation
1,COc1ccc(C(=O)N2CCCC2=O)cc1,-1.89% (inactive)
2,NC(=O)CN1CCCC1=O,0.604% (inactive)
3,COC(=O)C1=CCCN(C)C1,0.755% (inactive)

# System: not listed separately
# Assay: qHTS of Nrf2 Activators: LOPAC Validation (AID 624149); note: 0% is about no effect
# Conditions: Nrf2/ARE reporter cell assay; series mostly up to 46.1 µM; activation: at the top concentration
# In short: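 AREc32 cells carrying an ARE-driven firefly luciferase were grown overnight in OPTI-MEM with 5% FBS, then exposed to compounds for 24 hr at 37 deg C. Luciferase signal was read after 30 min with Steady-Glo at RT.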
row,SMILES,activation
1,COc1ccc(C(=O)N2CCCC2=O)cc1,0.73% (inactive)
2,NC(=O)CN1CCCC1=O,-1.56% (inactive)
3,COC(=O)C1=CCCN(C)C1,-1.9% (inactive)

# System: not listed separately
# Assay: HTS Assay for Allosteric Antagonists of the Human D2 Dopamine Receptor: Hit Validation in HTRF (AID 624455); note: potency is the fitted concentration of half-maximal effect;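 note: stable D1 dopamine receptor cell line scored for blocking the D1 response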; for activity, negative = inhibition: % is set by controls: 0 for no effect and ±100 for the full control effect
# Conditions: Cells stably expressing D1 dopamine receptor, inhibition mode; series mostly up to 46.1 µM; activity, negative = inhibition: at the top concentration
# Excerpt: Dopamine receptors (DARs) are involved in the etiology and/or therapy of a number of neuropsychiatric and endocrine disorders. For instance, all receptor-based antiparkinsonian drugs work via stimulating the D2 DAR subtype whereas all FDA-approved antipsychotic agents are antagonists of this receptor. […] There are three different types of allosteric modulators that we are seeking, two of which will stimulate or augment receptor signaling, allosteric agonists and potentiators, while the third, allosteric antagonists, will attenuate receptor signaling. The present primary screening assay measures compound antagonism after an EC80 addition of dopamine by tracking calcium flux in a […], inducible Hek293 Trex D2 cell line. This assay measures activity of the hits in the D1 HTRF assay.
# as §1
# NIH Molecular Libraries Probe Centers Network [MLPCN]
# Assay Submitter (PI): David Sibley
# Cells stably expressing the D1 dopamine receptor will be run in an HTRF assay and compounds will be examined for the ability to inhibit the D1 mediated response.
SMILES,"activity, negative = inhibition",Potency
COc1ccc(C(=O)N2CCCC2=O)cc1,0.507% (inactive),
NC(=O)CN1CCCC1=O,6.27% (inactive),
CN1C[C@H](C(=O)N[C@]2(C)O[C@@]3(O)[C@@H]4CCCN4C(=O)[C@H](Cc4ccccc4)N3C2=O)C[C@@H]2c3cccc4[nH]cc(c34)C[C@H]21,,0.082 µM (active)
COC(=O)C1=CCCN(C)C1,-0.495% (inactive),

# System: not listed separately
# Assay: qHTS assay for small molecule agonists of the antioxidant response element (ARE) signaling pathway (AID 651741; active = well fitted activation curve with a large enough effect in the signal ratio; the % refers to the signal ratio; note: potency is the fitted concentration of half-maximal effect; for activation: % of control where 0% means no effect)
# Conditions: HepG2 ARE-bla reporter, beta-lactamase FRET ratio, 16 h; series mostly up to 96 µM; activation: at the top concentration
# In short: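 HepG2 ARE-bla cells plated at 2,000 cells/well and incubated 5 h at 37 C/5% CO2 received 23 nL compound in DMSO. After 16 h at 37 C, LiveBLAzer B/G FRET substrate was applied for 2 h at room temperature and fluorescence read.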
SMILES,Potency,activation
CC[n+]1c(-c2ccccc2)c2cc(N)ccc2c2ccc(N)cc21,33.5 µM (active),
CCC(=O)O[C@H]1CC[C@H]2[C@@H]3CCC4=CC(=O)CC[C@]4(C)[C@H]3CC[C@]12C,,13.4% (inactive)
N#Cc1nn(-c2c(Cl)cc(C(F)(F)F)cc2Cl)c(N)c1S(=O)C(F)(F)F (stereo not given),61.1 µM (active),
CN(C)C(=S)SSC(=S)N(C)C,,12.3% (inactive)
CCNc1nc(Cl)nc(NCC)n1,,2.95% (inactive)
Oc1ccc(Cl)cc1Cc1cc(Cl)ccc1O,18.8 µM (active),
C[C@H]1C(=O)O[C@@H]2CCN3CC=C(COC(=O)[C@](C)(O)[C@]1(C)O)[C@H]23,,2.43% (inactive)
Oc1ccc(Cl)cc1Sc1cc(Cl)ccc1O,29.8 µM (active),
CN(C)C(=S)SC(=S)N(C)C,24.3 µM (active),
NC(N)=NC(=O)c1nc(Cl)c(N)nc1N,42.2 µM (active),
Oc1c(Br)cc(Br)cc1Br,42.2 µM (active),
O=C(NC(=O)c1c(F)cccc1F)Nc1cc(Cl)c(OC(F)(F)C(F)C(F)(F)F)cc1Cl (stereo not given),19.3 µM (active),
COCC(=O)N(c1c(C)cccc1C)C(C)C(=O)OC (stereo not given),,1.08% (inactive)
COP(=S)(OC)Oc1ccc(Sc2ccc(OP(=S)(OC)OC)cc2)cc1,61.1 µM (active),

# System: not listed separately
# Assay: qHTS assay for small molecule activators of the p53 signaling pathway (AID 651743; active = well fitted activation curve with a large enough effect in the signal ratio, not every such curve was filed as active; the % refers to the signal ratio; note: potency is the fitted concentration of half-maximal effect; for activation: % of control where 0% means no effect)
# Conditions: HCT-116 p53RE-bla, beta-lactamase FRET ratio, 16 h; activation: active compounds read high
# In short: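 HCT-116 p53RE-bla, 4,000 cells/well; 5 h settle; cpd/DMSO 16 h, 37 C; LiveBLAzer B/G 2 h RT; fluorescence intensity.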
SMILES,Potency,activation
CC[n+]1c(-c2ccccc2)c2cc(N)ccc2c2ccc(N)cc21,8.91 µM (active),
CCC(=O)O[C@H]1CC[C@H]2[C@@H]3CCC4=CC(=O)CC[C@]4(C)[C@H]3CC[C@]12C,,-1.29% (inactive)
CN(C)C(=S)SSC(=S)N(C)C,,2.15% (inactive) and 1.76% (inactive)
CCNc1nc(Cl)nc(NCC)n1,,1.85% (inactive)
Oc1ccc(Cl)cc1Sc1cc(Cl)ccc1O,28.2 µM (active),
C[C@@H]1C[C@@H]([C@H](O)CC2CC(=O)NC(=O)C2)C(=O)[C@@H](C)C1,,3.69% (inactive) and -1.29% (inactive) and 0.673% (inactive)
O=c1n(Cl)c(=O)n(Cl)c(=O)n1Cl,,-4.94% (inactive)
O=C(NC(=O)c1c(F)cccc1F)Nc1cc(Cl)c(OC(F)(F)C(F)C(F)(F)F)cc1Cl (stereo not given),,4.35% (inactive)
COCC(=O)N(c1c(C)cccc1C)C(C)C(=O)OC (stereo not given),,-5.17% (inactive)
COP(=S)(OC)Oc1ccc(Sc2ccc(OP(=S)(OC)OC)cc2)cc1,,9.51% (inactive)

# System: not listed separately
# Assay: qHTS assay for small molecule activators of the nuclear factor-kappa B (NF-kB) signaling pathway (AID 651749; active = well fitted activation curve with a large enough effect in the signal ratio; the % refers to the signal ratio; note: % of control where 0% means no effect)
# Conditions: NF-kB-bla ME-180 cells, beta-lactamase FRET ratio, 16 h; active compounds read high
# In short: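 Incubation lasted 16 hr at 37C in 5% CO2 after 23 nL compound addition to ME-180 NF-kB-bla cells. Activation appears as beta-lactamase-mediated FRET loss.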
row,SMILES,activation
1,CCCCCCCCC(=O)NCc1ccc(O)c(OC)c1,-0.791% (inactive)
2,CCC(=O)O[C@H]1CC[C@H]2[C@@H]3CCC4=CC(=O)CC[C@]4(C)[C@H]3CC[C@]12C,-1.92% (inactive)
3,O=C(CCl)c1ccc(Cl)cc1Cl,-1.69% (inactive)
4,CN(C)C(=S)SSC(=S)N(C)C,-1.21% (inactive)
5,Oc1ccc(Cl)cc1Cc1cc(Cl)ccc1O,2.23% (inactive)
6,C[C@H]1C(=O)O[C@@H]2CCN3CC=C(COC(=O)[C@](C)(O)[C@]1(C)O)[C@H]23,0.569% (inactive)
7,CCOP(=S)(OCC)O/N=C(\C#N)c1ccccc1,0.361% (inactive)
8,C[C@@H]1C[C@@H]([C@H](O)CC2CC(=O)NC(=O)C2)C(=O)[C@@H](C)C1,5.34% (inactive)
9,O=c1n(Cl)c(=O)n(Cl)c(=O)n1Cl,-1.25% (inactive)
10,Oc1c(Br)cc(Br)cc1Br,-2.42% (inactive) and -0.471% (inactive)
11,O=C(NC(=O)c1c(F)cccc1F)Nc1cc(Cl)c(OC(F)(F)C(F)C(F)(F)F)cc1Cl (stereo not given),1.78% (inactive)

# System: not listed separately
# Assay: qHTS assay for small molecule disruptors of the mitochondrial membrane potential - 1 hr assay (AID 651754; calls by dose curve; note: nearly all actives have a fitted effect of over 35% in size; note: potency is the fitted concentration of half-maximal effect; for ratio change, negative = depolarisation: % is set by controls: 0 for no effect and ±100 for the full control effect)
# Conditions: series mostly up to 92.2 µM; ratio change, negative = depolarisation: at the top concentration
# In short: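 HepG2 cells, attached overnight at 37C, were exposed to compound or DMSO vehicle for 1 hr at 37C, 5% CO2, then stained with Mito-MPS dye for 30 min. Red aggregate versus green monomer fluorescence reports membrane potential.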
SMILES,"ratio change, negative = depolarisation",Potency
CN(C)C(=S)SSC(=S)N(C)C,-5.53% (inactive),
Oc1ccc(Cl)cc1Cc1cc(Cl)ccc1O,,10.6 µM (active)
Oc1ccc(Cl)cc1Sc1cc(Cl)ccc1O,,8.41 µM (active)

# System: not listed separately
# Assay: qHTS assay for small molecule disruptors of the mitochondrial membrane potential - 5 hr assay (AID 651755; calls by dose curve; note: potency is the fitted concentration of half-maximal effect; nearly all actives have a fitted effect of over 40% in size)
# Conditions: JC-1-type ratio dye
# In short: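 HepG2 cells (2,000/well), attached overnight, exposed to compound 5 hr at 37C, then Mito-MPS dye 30 min. Fluorescence read for monomers (490/535 nm) and aggregates (540/590 nm).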
row,SMILES,Potency
1,CC[n+]1c(-c2ccccc2)c2cc(N)ccc2c2ccc(N)cc21,11.9 µM (active)
2,CN(C)C(=S)SSC(=S)N(C)C,23.7 µM (active)
3,Oc1ccc(Cl)cc1Cc1cc(Cl)ccc1O,11.9 µM (active)
4,Oc1ccc(Cl)cc1Sc1cc(Cl)ccc1O,7.5 µM (active)

# Biological target: Tumor necrosis factor (Homo sapiens) (UniProt P01375)
# Sequence (P01375 whole entry, looked up): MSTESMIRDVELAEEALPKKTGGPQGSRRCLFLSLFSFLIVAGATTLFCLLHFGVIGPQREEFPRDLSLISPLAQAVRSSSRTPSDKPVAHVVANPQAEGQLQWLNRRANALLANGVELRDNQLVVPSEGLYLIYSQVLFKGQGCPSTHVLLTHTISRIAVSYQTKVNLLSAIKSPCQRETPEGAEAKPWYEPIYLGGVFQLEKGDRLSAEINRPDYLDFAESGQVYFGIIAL
# Assay: qHTS assay to identify small molecules that stimulate Tumor Necrosis Factor-alpha (TNF-alpha) secretion (AID 651757; active = well fitted curve in the direction sought with a large enough effect in the signal ratio; the % refers to the signal ratio; note: potency is the fitted concentration of half-maximal effect; for activation (TNF-alpha secretion): 0% is about no effect)
# Conditions: Human cells, HTRF 665/615 ratio; series mostly up to 92.2 µM; activation (TNF-alpha secretion): at the top concentration
# In short: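 THP-1 cells were exposed to compounds for 17 hrs at 37 C, after which secreted TNF-alpha was measured by homogeneous HTRF (TR-FRET) using cryptate- and XL665-labeled anti-TNF-alpha antibodies, read after 3 hr at room temperature.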
SMILES,Potency,activation (TNF-alpha secretion)
CC[n+]1c(-c2ccccc2)c2cc(N)ccc2c2ccc(N)cc21,37.6 µM (active),
O=C(CCl)c1ccc(Cl)cc1Cl,,-0.063% (inactive)
CN(C)C(=S)SSC(=S)N(C)C,,0.246% (inactive)
C[C@@H]1C[C@@H]([C@H](O)CC2CC(=O)NC(=O)C2)C(=O)[C@@H](C)C1,inactive,
Oc1c(Br)cc(Br)cc1Br,,0.31% (inactive)
